Assay results published in the supplement of paper PMC7530171.
± gives the standard deviation.

These compounds were tested on THP-1 (assay: THP-1 cell loss relative to DMSO control; higher = more host cell loss (toxicity); extreme values may be limits of the assay). Settings: 10 µM; 4 days; infection: M. tuberculosis H37Rv.
Procedure: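 OICR kinase inhibitor library screened in duplicate at 10 uM against M. tuberculosis-infected THP-1 macrophages, 4 days at 37 C. THP-1 cell loss (cytotoxicity or loss of adherence) was quantified from Hoechst-stained nuclei counts by high-content imaging and normalised to the 1% DMSO control; 100 = complete loss of host cells.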

| Structure (SMILES) | THP-1 cell loss |
| --- | --- |
| Cc1ccccc1-n1c(Cn2cnc3c(N)ncnc32)nc2cccc(C)c2c1=O | 5.83 ± 8.2% |
| C/C(O)=C(\C#N)C(=O)Nc1cc(Br)ccc1Br | 4 ± 5.7% |
| COc1ccc2c(c[n+](C)c3c4cc5c(cc4ccc23)OCO5)c1OC [Chelerythrine chloride] | 100% |
| C[C@]12O[C@H](C[C@]1(O)CO)n1c3ccccc3c3c4c(c5c6ccccc6n2c5c31)CNC4=O [Lestaurtinib] | 100% |
| N#C/C(=C\c1ccc(O)c(O)c1)C(N)=S | 11.5 ± 1.3% |
| COC[C@H]1OC(=O)c2coc3c2[C@@]1(C)C1=C(C3=O)[C@@H]2CCC(=O)[C@@]2(C)C[C@H]1OC(C)=O [Wortmannin] | 45.8 ± 7.5% |
| CN[C@@H]1C[C@H]2O[C@@](C)([C@@H]1OC)n1c3ccccc3c3c4c(c5c6ccccc6n2c5c31)C(=O)NC4 [Staurosporine] | 100% |
| CCn1cnc2c(Nc3cccc(Cl)c3)nc(N[C@@H]3CCCC[C@@H]3N)nc21 | 100% |
| O=c1[nH]c2ccc(Cl)cc2c(N[C@@H]2CN3CCC2CC3)c1-c1nc2ccccc2[nH]1 | 100% |
| O=C1NC(=O)c2c1c1c3ccccc3[nH]c1c1[nH]c3ccccc3c21 [Arcyriaflavin A] | 75.7 ± 34% |
| COc1ccc2c(c1)/C(=C/c1cnc[nH]1)C(=O)N2 | 53.2 ± 9.3% |
| Cc1n[nH]c2ccc(-c3cncc(OC[C@@H](N)Cc4c[nH]c5ccccc45)c3)cc12 | 100% |
| O=C1NC(=O)c2c1c1c3ccccc3n3c1c1c2c2ccccc2n1[C@H]1CC[C@@H]3O1 | 100% |
| O=C1Nc2ccc3ncsc3c2/C1=C/c1cnc[nH]1 [Imidazolo-oxindole PKR inhibitor C16] | 100% |
| NC(=S)N/N=C/c1coc2ccccc2c1=O.[Cl][Cu][Cl] | 16.3 ± 5.1% |
| Cn1cc(C2=C(c3cn(C4CCN(Cc5ccccn5)CC4)c4ccccc34)C(=O)NC2=O)c2ccccc21 [Enzastaurin] | 52.5 ± 67% |
| CC(=O)c1c(O)c(C)c(O)c(Cc2c(O)c3c(c(C(=O)/C=C/c4ccccc4)c2O)OC(C)(C)C=C3)c1O [Rottlerin] | 71.2 ± 41% |
| COC(=O)[C@@]1(O)C[C@H]2O[C@]1(C)n1c3ccccc3c3c4c(c5c6ccccc6n2c5c31)C(=O)NC4 | 100% |
